Six1-Eya2 blk: Six1/Eya2 interaction inhibition. 360,000 tested, 0.56% active. Q15475+O00167. activity change, % (test concentration not listed). AlphaScreen GST-Six1/His-Eya2 binding, biochemical; hits give low values; in the data active means activity change below about -65%; inconclusive means mostly about -30% to -63%; further: on the % scale 0 is the no-effect control and ±100 the full control effect
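AlphaScreen with GST-Six1 and His-Eya2 (5X mix: 250 nM and 500 nM), glutathione donor and nickel acceptor beads; buffer 50 mM Tris pH 8.0, 300 mM NaCl, 1 mM TCEP; 1 h at 37 C in the dark.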
HP1b binding inh: blocks HP1-beta chromodomain binding to methylated histone tails; P83916; AlphaScreen HP1-beta / biotin-H3K9me3 peptide binding; Potency, µM (top dose mostly 114 µM), inactives show at the highest dose activity change, negative = inhibition, actives largely listed as inhibitors; 390,000 tested, 0.56% active; AID 540317; further: potency means the concentration at half of the fitted maximal effect; nearly all actives have a fitted effect of over 70% in size
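Compound inhibition of the preformed complex between 50 nM HP1-beta and 50 nM biotinylated H3K9me3 peptide was read by AlphaScreen. Buffer was PBS pH 7.4 with 0.01% Tween-20. Incubations ran 30 min at room temperature, with 10 ug/mL donor/acceptor beads.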
G9a inh: blocks human histone lysine methyltransferase G9a | G9a H3K9 monomethylation, AlphaScreen, 2 h | Potency, µM (top dose mostly 102 µM), for inactives: at the highest dose activity, negative = inhibition, most hits filed as inhibitors | 350,000 tested, 8.8% active; further: potency means the concentration at half of the fitted maximal effect; on the % scale 0 is the no-effect control and ±100 the full control effect; nearly all actives have a fitted effect of over 75% in size
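Readings reflect AlphaScreen signal from monomethyl-H3K9 antibody detection. HMT at 20 nM; substrate b-H3K9 500 nM; cofactor SAM 20 uM; 2 h RT reaction; compounds tested as titrations in qHTS with 15 min preincubation.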
JMJD2A Tudor: JMJD2A Tudor domain (human) inhibition | AlphaScreen JMJD2A-Tudor / H3K4me3 peptide binding | Potency, µM (highest dose often 114 µM), inactives show at the top dose activity change, negative = inhibition, actives largely listed as inhibitors | 390,000 tested, 4.4% active | AID 504339; further: potency means the concentration at half of the fitted maximal effect; on the % scale 0 is the no-effect control and ±100 the full control effect; nearly all actives have a fitted effect of over 50% in size
CtBP-E1A blk: inhibitors of CtBP/E1A interaction; AlphaScreen GST-E1A/His-CtBP binding, 1536-well; hits give low values; activity change, % (concentration not given with the values); 340,000 tested, 0.49% active; in the data active means activity change below about -65%; inconclusive means mostly about -30% to -63%; further: on the % scale 0 is the no-effect control and ±100 the full control effect
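In 5 uL wells, 23 nL compound meets equimolar GST-E1A and His-CtBP (5X stock 125 nM each) for 2 h, 37 °C. Beads (5X, 50 ug/mL) then 1 h, 37 °C, dark.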
BAZ2B block: BAZ2B (human) inhibition; Q9UIF8; AlphaScreen BAZ2B-H3K14Ac peptide displacement; Potency, µM (highest dose often 114 µM), for inactives: at the highest dose activity change, negative = inhibition, most hits filed as inhibitors; 360,000 tested, 4.4% active; further: potency means the concentration at half of the fitted maximal effect; on the % scale 0 is the no-effect control and ±100 the full control effect; nearly all actives have a fitted effect of over 60% in size
Target sequence (Q9UIF8 whole entry, looked up): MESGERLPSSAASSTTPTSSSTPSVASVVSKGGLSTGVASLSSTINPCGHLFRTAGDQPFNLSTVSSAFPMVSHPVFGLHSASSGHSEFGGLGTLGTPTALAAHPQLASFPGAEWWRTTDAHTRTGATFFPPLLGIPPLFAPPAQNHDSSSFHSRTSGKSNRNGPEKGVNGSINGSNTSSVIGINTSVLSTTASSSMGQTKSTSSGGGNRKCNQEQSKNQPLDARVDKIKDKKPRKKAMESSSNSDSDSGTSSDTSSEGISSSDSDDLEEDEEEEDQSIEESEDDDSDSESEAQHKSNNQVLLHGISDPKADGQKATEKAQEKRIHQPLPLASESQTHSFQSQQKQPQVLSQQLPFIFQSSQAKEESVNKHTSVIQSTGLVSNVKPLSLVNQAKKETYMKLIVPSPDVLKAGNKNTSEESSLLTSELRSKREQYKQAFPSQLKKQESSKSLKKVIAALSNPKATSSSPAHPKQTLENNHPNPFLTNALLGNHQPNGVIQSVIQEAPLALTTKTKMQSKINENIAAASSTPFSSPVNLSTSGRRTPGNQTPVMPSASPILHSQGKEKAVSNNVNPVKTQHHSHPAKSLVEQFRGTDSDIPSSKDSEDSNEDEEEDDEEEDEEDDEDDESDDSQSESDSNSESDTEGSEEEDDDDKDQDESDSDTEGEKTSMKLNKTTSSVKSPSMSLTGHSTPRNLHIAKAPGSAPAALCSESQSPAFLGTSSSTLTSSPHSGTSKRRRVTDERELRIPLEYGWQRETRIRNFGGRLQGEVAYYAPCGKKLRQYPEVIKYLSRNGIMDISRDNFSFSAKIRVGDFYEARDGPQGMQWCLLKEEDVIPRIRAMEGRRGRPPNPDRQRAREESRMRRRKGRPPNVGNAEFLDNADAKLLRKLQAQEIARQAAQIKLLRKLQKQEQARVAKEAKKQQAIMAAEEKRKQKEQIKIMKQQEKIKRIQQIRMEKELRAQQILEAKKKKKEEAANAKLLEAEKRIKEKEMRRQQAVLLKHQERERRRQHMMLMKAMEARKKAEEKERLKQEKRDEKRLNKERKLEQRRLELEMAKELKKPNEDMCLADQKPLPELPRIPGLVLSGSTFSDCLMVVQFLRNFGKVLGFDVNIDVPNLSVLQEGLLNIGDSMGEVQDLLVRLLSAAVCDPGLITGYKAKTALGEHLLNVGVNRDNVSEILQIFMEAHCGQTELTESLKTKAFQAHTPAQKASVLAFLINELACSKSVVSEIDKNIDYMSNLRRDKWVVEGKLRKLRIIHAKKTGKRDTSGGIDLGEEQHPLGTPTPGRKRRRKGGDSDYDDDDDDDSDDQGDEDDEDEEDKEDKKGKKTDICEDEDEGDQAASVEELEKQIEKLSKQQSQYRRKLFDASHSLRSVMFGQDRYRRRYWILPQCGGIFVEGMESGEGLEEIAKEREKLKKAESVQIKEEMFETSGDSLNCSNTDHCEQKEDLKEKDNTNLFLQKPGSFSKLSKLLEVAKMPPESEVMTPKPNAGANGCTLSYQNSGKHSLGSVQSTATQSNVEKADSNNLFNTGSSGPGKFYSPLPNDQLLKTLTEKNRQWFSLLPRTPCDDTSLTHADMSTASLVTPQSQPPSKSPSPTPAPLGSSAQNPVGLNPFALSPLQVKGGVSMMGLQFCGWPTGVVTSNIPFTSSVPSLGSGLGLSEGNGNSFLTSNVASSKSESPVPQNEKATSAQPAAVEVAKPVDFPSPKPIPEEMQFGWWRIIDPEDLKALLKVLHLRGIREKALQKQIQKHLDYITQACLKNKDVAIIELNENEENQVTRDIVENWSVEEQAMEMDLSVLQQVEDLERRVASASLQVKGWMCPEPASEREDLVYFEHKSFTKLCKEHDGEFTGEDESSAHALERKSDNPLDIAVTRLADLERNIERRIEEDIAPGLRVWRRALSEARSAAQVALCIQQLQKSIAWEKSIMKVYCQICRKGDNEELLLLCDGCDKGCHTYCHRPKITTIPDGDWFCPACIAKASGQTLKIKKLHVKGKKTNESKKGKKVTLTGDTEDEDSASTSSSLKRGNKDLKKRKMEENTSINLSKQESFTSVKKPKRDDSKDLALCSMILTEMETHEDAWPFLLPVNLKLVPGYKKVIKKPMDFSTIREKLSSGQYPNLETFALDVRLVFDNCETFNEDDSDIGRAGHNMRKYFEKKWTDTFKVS
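BAZ2B (50 nM) with biotin-H3(5-23)K14Ac peptide (50 nM) in PBS pH 7.4, 0.01% Tween-20, preformed 30 min, then compound 30 min at room temperature; top concentration 110uM. AlphaScreen streptavidin donor/nickel chelate acceptor beads (10 ug/mL final), 20 min dark, signal read.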
* marks the source's active call; other numbers are inactive results; u = inconclusive; x = not tested or not shown; [ ] = remark or other dose. This is a sample that favours compounds with a hit; in the whole collection about 10% have one here. Unless noted, the call rests on the fitted dose curve; in most records, active means well fitted inhibition curve with a large enough effect; inconclusive means small, poorly fitted or top-dose-only effect; inactive means no such curve, though single readings can be large or run the other way.

SMILES	Six1-Eya2 blk	HP1b binding inh	G9a inh	JMJD2A Tudor	CtBP-E1A blk	BAZ2B block
COc1ccc(/C=C/c2nc(-c3ccccc3O)n[nH]2)cc1OC	-14	17%	10%[59 µM]	-28%	-3	-35%
O=c1ccc(-c2ccc([N+](=O)[O-])cc2)nn1-c1ccccc1	-2	21%	2%	-6%	3	0%
CCOCCn1c(N2CCCC2)nc2c1c(=O)n(C)c(=O)n2C	6	35%	71µM*	-8%	4	4%
CCOC(=O)N1CCc2c(sc(NCc3sccc3C)c2C(=O)Nc2ccc(OC)cc2OC)C1	x	-2%	3.5µM*	u	x	u
Cc1ccc(NC(=O)COC(=O)C2CC(=O)N(Cc3ccccc3)C2)cc1S(=O)(=O)N(C)C (centres undefined)	6	31%	40µM*	-4%[57.1 µM]	10	-17%
CCCCn1c(N)c(N(CCOC)C(=O)C2CCCN(C(=O)c3ccc(Cl)cc3)C2)c(=O)[nH]c1=O (centres undefined)	9	35%	28µM*	-8%	6	-9%
CC(=O)N1CCN(C(=O)CC2OC(=O)c3ccccc32)CC1 (centres undefined)	-3	-13%	40µM*	-26%	-1	u
COc1ccc(-n2c(CCc3ccccc3)n[nH]c2=S)cc1	12	9%	-117%	11µM*	x	-34%
COC(=O)C[C@H]1C[C@@H]2c3cc(NS(=O)(=O)c4ccc(OC)cc4)ccc3O[C@@H]2[C@H](CO)O1	5	x	x	x	6	x
Nc1ccc(-c2c3ccc(=O)cc-3oc3cc(O)ccc23)cc1C(=O)O	-12	u	45µM*	u	-3	u
N#C/C(=C\c1ccc(OCc2ccc(Br)cc2)cc1)C(=O)Nc1cccc(C(=O)O)c1	11	-3%	u	40µM*	0	56µM*
CCOC(=O)c1c(NC(=O)CSc2nnc(-c3cccnc3)o2)sc(C(C)=O)c1C	-9	u	10%[59 µM]	18µM*	-4	u
Cc1ccc(NC(=S)N(Cc2ccc(Cl)cc2)Cc2ccc(C(=O)O)cc2)cc1Cl	0	-13%	40µM*	-21%	x	-33%
CC(C)n1nnnc1C1c2ccccc2C(=O)N1Cc1cccnc1 (centres undefined)	-2	x	x	x	3	x
O=S(=O)(c1ccccc1)n1cc(-c2cccc3nccn23)c2ccccc21	-18	x	x	x	-15	x
CCc1nnc(NC(=O)C2CC(=O)N(C3CCCCC3)C2)s1 (centres undefined)	2	30%	16%	-4%	7	3%
NC(c1csc(Nc2ccccn2)n1)C1CCCCC1 (centres undefined)	u	x	x	x	-80*	x
CCOC(=O)[C@]12CCCC=C1N(Cc1cccc3ccccc13)C(=O)[C@H](CC(=O)N1CCN(C(=O)C3CC3)CC1)C2	-2	x	x	x	0	x
COc1cccc(C(=O)O/N=C(\C)c2cnccn2)c1	2	30%	8%	-8%	-2	2%
Cc1ccc(CNC(=O)CCCCn2c(=O)c3ccccc3n(Cc3ccc(C)cc3)c2=O)cc1	x	27%	5%[59 µM]	-10%	x	0%
Cc1ccc2c(cnn2C(=O)CCC(=O)NCc2cccc(Cl)c2)c1	0	29%	45µM*	-15%	5	11%
Cc1ccc(CNC(=O)CCCC(=O)Nc2cc(C)on2)cc1	6	u	x	16µM*	-4	-7%
O=C(N/N=C/c1ccccn1)c1cc([N+](=O)[O-])cc([N+](=O)[O-])c1	u	20%	15%	56µM*	x	50µM*
COc1ccc(-c2cc3c(=O)n(CC(=O)Nc4cc(F)ccc4F)ccn3n2)cc1OC	x	15%	15%[59 µM]	-9%	x	-7%
CCOc1ccc(C(c2nnnn2C(C)(C)C)N2CCN(C(=O)c3ccco3)CC2)cc1 (centres undefined)	-7	16%	-3%	-4%	0	-27%
SMILES	Six1-Eya2 blk	HP1b binding inh	G9a inh	JMJD2A Tudor	CtBP-E1A blk	BAZ2B block
COc1cc(O)c(C(C)=O)c(CC(=O)O)c1	u	u	u	32µM*	2	40µM*
COc1cc(OC)c(-c2sc(Nc3ccccc3)n[n+]2-c2ccc(F)cc2)cc1OC	0	41%	-21%	-12%	-9	-7%
Cc1ccc(NC(=O)CCN2CCC(Cc3ccccc3)CC2)cc1	-5	15%	-8%[0.501 µM]	-15%	-3	6%
c1ccc(-c2csc(Nc3ccccn3)n2)cc1	-3	13%	-7%	-29%	-14	-36%
Cc1ccc2nc(N(CCCN(C)C)C(=O)c3ccc(S(=O)(=O)N4CCc5ccccc5C4)cc3)sc2c1	u	u	71µM*	u	u	u
Cc1ccc(NC(=S)NCC2CCCO2)cc1 (centres undefined)	2	33%	-5%	-18%	-1	-8%
Cc1ccccc1N(CC(=O)N1CCc2ccccc2C1)S(C)(=O)=O	2	39%	12%	-2%	6	9%
O=C1/C(=C/c2cccs2)N=C(c2cccs2)N1Nc1ccccc1	-28	-17%	50µM*	u	-20	u
Cn1cnnc1SCC(=O)NCCc1ccccc1	-9	-1%	17%	-10%	-12	8%
COc1ccc(CC(N)c2csc(Nc3cccc(OC)n3)n2)cc1 (centres undefined)	-8	x	x	x	-21	x
O=C(CSc1ccccn1)Nc1ccc(NC(=O)CSc2ccccn2)cc1	4	27%	x	-8%	4	-4%
COc1ccc(CNCC(=O)Nc2sccc2C#N)cc1	19	22%	28µM*	-7%[11.4 µM]	x	50µM*
O=C(NCCO)/C(=C\c1ccco1)NC(=O)c1ccco1	4	38%	32µM*	-6%	-14	-1%
Fc1ccccc1-c1n[nH]c(=S)n1CC1CCCO1 (centres undefined)	-3	44%	27%[12.7 µM]	-11%	-6	-12%
COCCCNCCCCOc1c(Cl)cc(C)cc1Br	1	u	x	2.5µM*	3	22µM*
COC(=O)c1ccc(C2c3c(oc4cc(C)c(C)cc4c3=O)C(=O)N2c2ccccn2)cc1 (centres undefined)	x	31%	6%[59 µM]	5%	x	-1%
C/C(=N\NC(=S)Nc1c(C)cccc1C)c1ccc(OC(F)F)cc1	-11	10%	8.9µM*	u	-4	-6%
COc1ccccc1C1=Nn2c(nc3sc(C(=O)Nc4ccccc4Cl)c(C)c3c2=O)SC1	x	16%	-33%[59 µM]	-20%	x	u
CCCCNC(=O)CNC(=S)N(Cc1ccccc1F)C1CCCCC1	-3	-11%	5%	-16%	0	-3%
COC(=O)C1=C(C)N(Cc2ccco2)C(=O)N[C@H]1c1ccccc1	x	x	u	x	x	-28%

From PubChem BioAssay
